MRP-1 activ: activates MRP-1 | H69AR cells + doxorubicin, viability rescue, CellTiter-Glo | AID 799 | viability increase, % at 10 µM | 140,000 compounds, 0.61% hits;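 active means viability gain under doxorubicin at or above a set limit, the compound median plus 3 SD, cut at about 4.7% in these data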;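 further: MRP-1 overexpressing cells given doxorubicin 25 µM after compound pretreatment; 18-22 h compound pretreatment then 72 h with doxorubicin before readout; 0% = doxorubicin-only wells and 100% = vehicle-treated cells without doxorubicin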
MRP resist rev: reverses drug resistance mediated by MRP | 85,000 compounds, 0.04% hits | H69AR cells + 2 uM doxorubicin, CellTiter-Glo, 72 h | differential viability (reversal), % at 10 µM;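 active means viability drop by adding the cancer drug above about 55%, with treated viability meeting a 40% cutoff, limit read from the data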;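 further: viability without doxorubicin minus viability with 2 µM doxorubicin for each compound; larger differential means the compound sensitizes cells more to doxorubicin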
CYP2C19 inhib: blocks human cytochrome P450 2C19. P33261. CYP2C19 Supersomes, luciferin-H EGE luminescence, 30 min. inhibition, % at 5 µM. 96,000 compounds, 21% hits;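 active means CYP2C19 inhibition above a set limit at 5 µM in the primary screen, cut at about 50% in these data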;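 further: plate controls were negative control wells for no effect and 2.5 mM tranylcypromine positive control for full effect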
Target sequence (P33261 whole entry, looked up): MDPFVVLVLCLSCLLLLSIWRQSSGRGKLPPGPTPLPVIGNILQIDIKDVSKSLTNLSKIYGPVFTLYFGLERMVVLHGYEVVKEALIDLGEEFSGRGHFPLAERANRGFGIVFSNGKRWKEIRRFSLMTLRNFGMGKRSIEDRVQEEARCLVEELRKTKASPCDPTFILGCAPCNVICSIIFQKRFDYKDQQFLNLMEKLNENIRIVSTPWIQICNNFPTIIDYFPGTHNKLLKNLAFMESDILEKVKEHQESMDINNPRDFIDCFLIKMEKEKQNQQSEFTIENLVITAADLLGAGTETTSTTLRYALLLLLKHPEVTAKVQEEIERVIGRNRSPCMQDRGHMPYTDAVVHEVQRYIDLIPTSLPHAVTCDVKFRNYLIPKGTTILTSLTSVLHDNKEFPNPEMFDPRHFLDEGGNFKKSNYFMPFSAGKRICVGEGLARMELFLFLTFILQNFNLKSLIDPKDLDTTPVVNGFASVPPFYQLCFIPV
CYP2C19 act: increases human CYP2C19 enzyme activity; P33261; recombinant CYP2C19, luciferin-H EGE luminescence; active compounds read high; 0 = fully inhibited enzyme, 1 = untreated enzyme; activation factor at 5 µM; 96,000 tested, under 10 active; AID 1025;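 active means activation factor of at least 2 at 5 µM in the primary screen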;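 further: 0 = wells with 2.5 mM tranylcypromine and 1 = vehicle-only wells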
CYP2C9 act: activators of human CYP2C9 | P11712 | recombinant CYP2C9, luciferin-H conversion, luminescence; active compounds read high; factor 1 = untreated enzyme, 0 = blocked | activation factor at 5 µM | 96,000 compounds, 1.4% hits;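 active means activation factor of 2 or more for CYP2C9 at a 5 µM dose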;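 further: 0 = sulfaphenazole-blocked wells and 1 = vehicle-only wells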
CYP2C9 inh: blocks human cytochrome P450 2C9 | CYP2C9 Supersomes, luciferin-H conversion, luminescence | 96,000 compounds, 20% hits | P11712 | inhibition, % at 5 µM;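 active means blocking of liver enzyme CYP2C9 beyond about 50% at 5 µM, limit read from the data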
* marks the source's active call; other numbers are inactive results; nt = no result given. In the library only some 21% were active in any assay of this set; here they are far more common.

SMILES | MRP-1 activ | MRP resist rev | CYP2C19 inhib | CYP2C19 act | CYP2C9 act | CYP2C9 inh
COc1ccc(OC)c(C2C(C(=O)Nc3ccc(F)cc3)=C(C)Nc3nc(CCCO)nn32)c1 (configuration not stated) | -2 | nt | 7 | 0.9 | 1 | 1
CCC1Oc2ccc(C)cc2N(CC(=O)NCCN2CCCCCC2)C1=O (configuration not stated) | -1 | nt | 6 | 0.9 | 0.9 | 9
C/C(N)=C(/C#N)C(=O)CSc1nnc(Nc2cccc(C)c2C)s1 | -1 | 6 | 66* | 0.3 | 0.3 | 66*
O=C(CSc1nc2ccccc2c(=O)n1CCCC(=O)N1CCCC1)NCc1ccco1 | -3 | -7 | 65* | 0.4 | 0.6 | 43
CC(SCc1ccccc1)C(=O)Nc1ccc2c(c1)OCO2 (configuration not stated) | -3 | 17 | 98* | 0 | 0.3 | 73*
COc1cc(C)nc(OCCNC(=O)COc2ccc(Cl)cc2C)n1 | -1 | 13 | 73* | 0.3 | 0.5 | 46
CN(CC(=O)Nc1ccncc1)S(=O)(=O)c1ccc(Cl)cc1 | 0 | 8 | 100* | 0 | 0.2 | 80*
CCC(=O)c1ccc(OCC(O)Cn2cnc3ccccc32)cc1 (configuration not stated) | -4 | 9 | 9 | 0.9 | 0.9 | 14
O=C1CCCN1CCNC(=S)Nc1ccccc1 | -2 | -3 | 19 | 0.8 | 0.5 | 52*
Cc1ccc(S(=O)(=O)NCC2CCC(C(=O)NCc3ccco3)CC2)cc1 (configuration not stated) | -2 | 6 | 54* | 0.5 | 0.5 | 46
O=C(NCCO)/C(=C\c1ccc(Br)cc1)NC(=O)c1cccs1 | 2 | nt | nt | nt | nt | nt
CCCN(CCC)S(=O)(=O)c1ccc(C(=O)Nc2cc3oc4ccccc4c3cc2OC)cc1 | 0 | nt | nt | nt | nt | nt
COc1ccc(NC(=O)c2ccco2)cc1NC(=O)c1cccnc1 | -1 | 0 | -2 | 1 | 0.9 | 8
COc1cc2c(cc1OC)-c1nnc(-c3cccs3)n1C1(CCCC1)C2 | -3 | 7 | -9 | 1.1 | 1.1 | -12
COc1cc(NC(=O)COC(=O)[C@@H]2CCCN2S(=O)(=O)c2ccc(Cl)cc2)cc(OC)c1OC | -1 | -5 | 22 | 0.8 | 0.3 | 72*
CC(Sc1nc2ccccc2[nH]1)C(=O)Nc1ccc2c(c1)OCCO2 (configuration not stated) | -2 | 16 | 29 | 0.7 | 0.4 | 64*
CC(=O)Nc1ccc2nc(C3CCCCC3)[nH]c2c1 | -2 | nt | -1 | 1 | 1 | 4
O=C(c1ccc(Cl)cc1)C1CCN(C(=O)NC2CCCCC2)CC1 | 0 | -3 | 93* | 0.1 | 0.2 | 85*
Cc1cc(C)n2ncc(C(=O)NCCc3ccccc3)c2n1 | -2 | 8 | 15 | 0.9 | 1 | 1
Cn1c(Cn2c(=O)sc3ccccc32)nnc1SCc1cccc(F)c1 | -1 | -1 | nt | nt | nt | nt
Cc1cc(-c2ccccc2)nc2[n+]1CCN2C | -1 | 3 | -3 | 1 | 0.9 | 10
CC(C)OC(=O)CN1C(=O)C(C)(C)Oc2ccc(C(=O)NC(C)(C)C)cc21 | 0 | -17 | 36 | 0.6 | 0.3 | 73*
O=S(=O)(c1ccc(Cl)cc1)c1snnc1-c1ccccc1 | -6 | 1 | 90* | 0.1 | 0.7 | 29
CC(=O)c1cccc(NS(=O)(=O)c2ccc(N/C=C/C(=O)c3ccc(F)cc3)cc2)c1 | 0 | nt | nt | nt | nt | nt
CN(C)C(CNC(=O)Nc1cccc(Cl)c1)c1cccnc1 (configuration not stated) | 1 | 4 | 51* | 0.5 | 0.6 | 39
SMILES | MRP-1 activ | MRP resist rev | CYP2C19 inhib | CYP2C19 act | CYP2C9 act | CYP2C9 inh
COc1ccc(C2CC(c3cccs3)=NN2c2nc(-c3ccccc3)cs2)cc1OC (configuration not stated) | -1 | nt | 86* | 0.1 | 0.3 | 74*
O=C(NCc1ccco1)C1CN(S(=O)(=O)c2ccccc2)CCN1S(=O)(=O)c1ccccc1 (configuration not stated) | -3 | -2 | 56* | 0.4 | 0.5 | 50*
O=C(COC(=O)C(Cc1ccccc1)NC(=O)c1ccc(Cl)cc1)c1ccc(Cl)cc1 (configuration not stated) | 0 | nt | nt | nt | nt | nt
CCCNS(=O)(=O)c1ccc(CCC(=O)Nc2ccc3c(c2)OCO3)cc1 | -2 | 3 | 95* | 0.1 | 0.2 | 82*
O=C(Cn1cnc2c(nnn2Cc2ccccc2F)c1=O)NCc1ccco1 | 1 | -7 | 0 | 1 | 1.1 | -15
COc1ccc(C(=O)NC(=S)NC(C)(C)C)cc1Br | -4 | nt | 11 | 0.9 | 1 | 2
CCOC(=O)c1sc(/N=C/c2ccc(O)cc2O)cc1C | -3 | nt | nt | nt | nt | nt
COC(=O)c1ccccc1NC(=O)C1CCCO1 (configuration not stated) | -2 | nt | nt | nt | nt | nt
COc1ccc(Cn2cnc3c([N+](=O)[O-])c(C)c(C)cc32)cc1 | -4 | nt | 53* | 0.5 | 0.4 | 59*
COc1ccc(OC)c(NC(=O)CSC2=NCCS2)c1 | -3 | 8 | 42 | 0.6 | 0.9 | 5
CCOc1ccc(CCNC(=O)C2CCN(S(=O)(=O)N3CCC(C)CC3)CC2)cc1OCC | -1 | nt | nt | nt | nt | nt
O=C(NCCc1ccccn1)C1CC(=O)N(Cc2ccccc2Cl)C1 (configuration not stated) | -1 | -1 | 68* | 0.3 | 1.3 | -34
CC(C)(C)NC(=S)NCc1cccnc1 | 1 | nt | 9 | 0.9 | 1 | 1
Cc1cc(C)c(C#N)c(SCC(=O)N2CCCCC2)n1 | -2 | 16 | 54* | 0.5 | 1.4 | -36
COc1cc2c(cc1OC)C(C)N(C(=O)CCN1C(=O)C3C4C=CC(C4)C3C1=O)CC2 (configuration not stated) | -2 | -5 | -4 | 1 | 1 | -2
Cc1ccc([N+](=O)[O-])cc1NC(=O)c1ccc(-c2ccccc2)cc1 | -2 | nt | 2 | 1 | 2.2* | -119
O=C(CSc1ncccn1)Nc1ccc(S(=O)(=O)N2CCCCC2)cc1 | -3 | -9 | 5 | 0.9 | 0.8 | 24
CC1CCN(C(=O)Cn2c(=O)n(CCc3ccccc3)c(=O)c3ccccc32)CC1 | -1 | 16 | 5 | 0.9 | 0.6 | 39
CC(C)N(Cc1nc(-c2ccc(Cl)cc2)no1)C(=O)CCCN1C(=O)c2ccccc2C1=O | 1 | 23 | 88* | 0.1 | 0.1 | 86*
COC(=O)c1cc(Br)c(=O)n(Cc2cccnc2)c1 | 0 | -12 | 21 | 0.8 | 0.8 | 16
Brc1cc2c(cc1COc1ccc(-c3nn[nH]n3)cc1)OCO2 | 5.0* | -31 | nt | nt | nt | nt
Cc1c(C(=O)N2CCN(S(C)(=O)=O)CC2)oc2ccccc12 | 0 | -11 | 91* | 0.1 | 1 | 1
Nc1n[nH]c(S(=O)(=O)CCCc2ccccc2)n1 | 1 | 3 | 70* | 0.3 | 0.7 | 34
CC(C)N1C(=O)C2ON(c3ccccc3)C(c3cccs3)C2C1=O (configuration not stated) | -4 | 14 | 48 | 0.5 | 0.7 | 34
N#CCSc1nc2c(sc(=S)n2Cc2ccco2)c(=O)n1-c1ccc(F)cc1 | -4 | 23 | 64* | 0.4 | 0.3 | 71*
COC(=O)c1c(C)[nH]c(C(=O)OCC(=O)NCC(C)C)c1C | -2 | 14 | 19 | 0.8 | 0.6 | 43
O=C1C2ON(c3ccccc3)C(c3ccncc3)C2C(=O)N1c1ccccc1 (configuration not stated) | 2 | nt | 100* | 0 | 0.1 | 86*
Cc1ccc(O)c(-c2cc(C(F)(F)F)[nH]n2)c1 | -2 | -5 | 21 | 0.8 | 0.8 | 25

Screening data (PubChem)
